# Reference: ChEMBL document CHEMBL1961873, “Compounds: GSK PKIS; Assays: Nanosyn kinase panel” (2012)
# Tests used:
# [1] = molecular target: T1, 3-phosphoinositide-dependent protein kinase 1 (Homo sapiens) (UniProt O15530); settings: at 0.1 µM;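 note: values are mean inhibition of PDK1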
# T1 sequence (whole entry): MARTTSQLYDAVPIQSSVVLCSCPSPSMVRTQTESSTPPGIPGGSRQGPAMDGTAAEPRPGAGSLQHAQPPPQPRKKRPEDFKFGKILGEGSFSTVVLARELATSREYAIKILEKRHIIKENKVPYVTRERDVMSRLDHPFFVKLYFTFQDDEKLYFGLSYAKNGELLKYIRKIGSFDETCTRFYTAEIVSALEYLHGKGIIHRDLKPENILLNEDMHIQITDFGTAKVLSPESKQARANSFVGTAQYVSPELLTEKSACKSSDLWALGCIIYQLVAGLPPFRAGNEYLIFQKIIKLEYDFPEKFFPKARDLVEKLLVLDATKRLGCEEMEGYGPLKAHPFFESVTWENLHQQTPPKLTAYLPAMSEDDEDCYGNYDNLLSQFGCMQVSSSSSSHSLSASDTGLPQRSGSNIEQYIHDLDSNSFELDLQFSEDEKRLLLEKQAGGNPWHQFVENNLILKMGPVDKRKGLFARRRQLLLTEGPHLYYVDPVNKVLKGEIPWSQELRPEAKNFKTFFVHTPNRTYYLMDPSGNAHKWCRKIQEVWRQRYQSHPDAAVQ
# [2] = molecular target: cAMP-dependent protein kinase catalytic subunit alpha (Homo sapiens) (UniProt P17612); settings: at 0.1 µM
# [3] = molecular target: cAMP-dependent protein kinase catalytic subunit alpha (Homo sapiens) (UniProt P17612); settings: at 1 µM
# [4] = molecular target: Protein kinase C alpha type (Homo sapiens) (UniProt P17252); settings: at 0.1 µM
# [5] = molecular target: Protein kinase C alpha type (Homo sapiens) (UniProt P17252); settings: at 1 µM
# [6] = molecular target: Protein kinase C beta type (Homo sapiens) (UniProt P05771); settings: at 0.1 µM
# Sequence of Protein kinase C beta type (Homo sapiens) (P05771 2-671 limits assumed): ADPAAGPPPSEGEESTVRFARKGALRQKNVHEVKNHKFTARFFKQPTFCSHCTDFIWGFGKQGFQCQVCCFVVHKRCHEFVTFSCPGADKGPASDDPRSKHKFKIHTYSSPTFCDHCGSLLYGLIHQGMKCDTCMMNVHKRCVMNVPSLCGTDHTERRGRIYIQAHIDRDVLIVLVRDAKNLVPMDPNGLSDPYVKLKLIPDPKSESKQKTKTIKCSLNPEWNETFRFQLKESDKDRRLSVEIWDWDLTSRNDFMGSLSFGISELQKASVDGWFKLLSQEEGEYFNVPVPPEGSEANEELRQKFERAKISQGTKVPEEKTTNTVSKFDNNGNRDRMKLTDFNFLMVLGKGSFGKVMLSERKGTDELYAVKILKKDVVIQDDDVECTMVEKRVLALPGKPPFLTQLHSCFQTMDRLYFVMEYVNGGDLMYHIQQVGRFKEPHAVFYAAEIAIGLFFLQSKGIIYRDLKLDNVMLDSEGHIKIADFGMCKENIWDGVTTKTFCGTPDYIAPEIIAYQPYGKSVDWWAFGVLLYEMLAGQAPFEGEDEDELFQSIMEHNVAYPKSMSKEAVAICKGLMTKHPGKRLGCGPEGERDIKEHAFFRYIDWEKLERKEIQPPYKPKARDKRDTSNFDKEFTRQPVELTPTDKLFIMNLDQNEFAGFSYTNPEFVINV
# [7] = molecular target: Protein kinase C beta type (Homo sapiens) (UniProt P05771); settings: at 1 µM
# [8] = molecular target: Protein kinase C eta type (Homo sapiens) (UniProt P24723); settings: at 0.1 µM
# Sequence of Protein kinase C eta type (Homo sapiens) (P24723 whole entry): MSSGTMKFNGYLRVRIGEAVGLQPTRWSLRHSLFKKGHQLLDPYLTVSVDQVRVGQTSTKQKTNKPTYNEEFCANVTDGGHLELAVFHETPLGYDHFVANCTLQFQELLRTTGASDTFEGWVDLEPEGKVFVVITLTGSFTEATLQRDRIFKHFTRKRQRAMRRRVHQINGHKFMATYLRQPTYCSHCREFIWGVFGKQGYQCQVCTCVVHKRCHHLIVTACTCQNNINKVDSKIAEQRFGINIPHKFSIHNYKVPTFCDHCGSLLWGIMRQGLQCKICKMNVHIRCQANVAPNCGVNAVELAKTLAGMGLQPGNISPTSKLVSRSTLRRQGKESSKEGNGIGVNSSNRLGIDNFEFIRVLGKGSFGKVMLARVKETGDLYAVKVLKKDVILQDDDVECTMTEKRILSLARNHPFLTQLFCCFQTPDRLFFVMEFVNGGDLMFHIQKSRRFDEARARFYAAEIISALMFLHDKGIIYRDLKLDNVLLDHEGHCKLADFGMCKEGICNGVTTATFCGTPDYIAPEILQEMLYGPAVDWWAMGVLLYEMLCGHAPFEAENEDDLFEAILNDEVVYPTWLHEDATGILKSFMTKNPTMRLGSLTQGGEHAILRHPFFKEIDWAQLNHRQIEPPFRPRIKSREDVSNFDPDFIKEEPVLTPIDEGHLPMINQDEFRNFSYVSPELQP
# [9] = molecular target: Protein kinase C eta type (Homo sapiens) (UniProt P24723); settings: at 1 µM
# [10] = molecular target: Protein kinase C gamma type (Homo sapiens) (UniProt P05129); settings: at 0.1 µM;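 note: values are mean percent inhibition of PKC gamma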
Compound,inhibition [1] [%],inhibition [2] [%],inhibition [3] [%],inhibition [4] [%],inhibition [5] [%],inhibition [6] [%],inhibition [7] [%],inhibition [8] [%],inhibition [9] [%],inhibition [10] [%]
CN(C)c1ccc2c(c1)/C(=C/Nc1ccc(S(N)(=O)=O)cc1)C(=O)N2,11.6,1.77,1.6,0.48,1.56,0.94,0.89,2.02,2.17,0.64
Fc1ccc(-c2ncn(C3CCNCC3)c2-c2ccnc(Oc3ccc(F)c(F)c3)n2)cc1,0.57,-0.98,9.25,-3.02,-0.82,-0.22,3.21,3.45,5.62,1.57
COc1ccc(C2=C(N3CCc4ccccc43)C(=O)NC2=O)cc1,4.19,1.7,1.99,1.46,3.07,1.02,2.88,2.61,6.52,4.16
CN(c1ccc(NC(=O)Nc2c(Cl)cccc2Cl)cc1)c1ccnc(Nc2cccc(CS(C)(=O)=O)c2)n1,9.04,2.36,3.01,1.14,2.02,0.67,1.35,1.33,3.8,3.61
Cc1ccc(NC(=O)c2ccoc2)cc1-c1ccc(C(=O)NCC2CC2)cc1,0.18,2.1,2.23,-0.03,0.82,1.84,1.76,4.75,3.88,-1.55
COC(=O)Nc1nc2ccc(Sc3ccc(NC(=O)Nc4cc(C(F)(F)F)ccc4F)cc3)cc2[nH]1,1.38,-0.04,2.01,0.22,0.15,0.84,0.31,-1.46,0.54,2.88
COc1cccc(/C=N/Nc2ncnc3c2cnn3-c2cccc(OC)c2)c1,1.13,1.27,1.21,0.12,0.85,-0.96,0.85,5.46,4.14,3.43
FC(F)(F)c1cccc(Nc2nccc(-c3cnn4nc(-c5ccccc5)ccc34)n2)c1,-0.51,1.63,0.52,-0.27,0.87,-0.86,2.15,2.08,3.01,2.43
Fc1ccc(-c2ncn(C3CCNCC3)c2-c2ccnc(Oc3ccc4c(c3)OCO4)n2)cc1,-1.49,6.76,37.9,1.59,3.68,1.12,8.79,7.87,4.75,0.91
O=C(Nc1n[nH]c2cc(-c3cc(F)ccc3F)ccc12)C1CC1,2.95,2.32,0.93,0.67,1.99,0.43,2.04,2.87,3.93,2.77
C[C@@H](Oc1cc(-n2cnc3ccc(OCC4CCN(C)CC4)cc32)sc1C(N)=O)c1ccccc1Cl,2.77,3.4,-1.07,1.11,5.2,1.4,3.67,5.52,5.34,3.17
NC(=O)c1cc(-c2ccncc2)cc(-c2ccccc2)c1N,2.16,2.43,6.13,1.21,4.38,1.43,1.87,5.05,7.89,-0.73
Clc1ccc(CNc2nccc(-c3cnn4ncccc34)n2)cc1,2.08,0.38,1.31,0.92,4.19,0.26,1.03,2.3,7.54,0.4
NS(=O)(=O)c1ccc(N/N=C2\C(=O)Nc3ccc(C(=O)NCCCn4ccnc4)cc32)cc1,3.57,2.3,2.8,0.48,3.66,0.75,3.15,3.58,4.66,3.24
COc1cc(C)c(N(C)C(=O)CN(C)C)cc1Nc1nc(Nc2cccc(F)c2C(N)=O)c2cc[nH]c2n1,3.26,-0.93,-3.21,-3,-2.59,1.6,-0.89,4.46,1.91,2.63
CCN(CC)Cc1ccc(Nc2nccc(-c3cnn4ncccc34)n2)cc1,0.96,-0.94,4.26,0.47,17.8,0.22,-5.55,5.27,7.25,0.4
Fc1ccc(-c2ncn(CCCN3CCOCC3)c2-c2ccncc2)cc1,-0.98,0.23,1.67,1.44,1.07,-0.46,-0.8,-2.71,-1.13,-1.84
